The values below come from PubChem BioAssay (NCI).

The panel holds about 83,000 compounds, 20% with a hit somewhere; the sample as a whole holds those more often.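 Compound tested at a single concentration for 48 hours in 96-well plates; a percent growth value below 10 was scored as active.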 A number with no mark means an inactive call. The source made the active and inactive calls.

Assay in all cases: NCI-60 one-dose screen, 48 h (100 = growth as untreated, 0 = no growth, -100 = all killed)
Test [1] relates to NCI-H23 lung. To be noted: 10 µM unless noted.
In test [2] the test system is NCI-H226 lung. To be noted: 10 µM unless noted.
Test [3] deals with NCI-H322M lung. To be noted: 10 µM unless noted.
Test [4] has as its system HOP-62 NSCLC. To be noted: 10 µM unless noted.
Test [5] has as its system HOP-92 NSCLC. To be noted: 10 µM.
For test [6], the system named is A549/ATCC NSCLC. To be noted: 10 µM unless noted.
In test [7] the test system is 786-0 renal. To be noted: 10 µM unless noted.
For test [8], the system named is COLO 205 colon. To be noted: 10 µM unless noted.
Test [9] deals with DU-145 prostate. To be noted: 10 µM unless noted.
Test [10] relates to K-562 leukemia. To be noted: 10 µM unless noted.
The test system of test [11] is MALME-3M melanoma. To be noted: 10 µM unless noted.
In test [12] the test system is MDA-MB-231 breast. To be noted: 10 µM unless noted.
Test [13] relates to RXF 393 renal. To be noted: 10 µM unless noted.
Test [14] concerns SF-268 CNS. To be noted: 10 µM unless noted.
In test [15] the test system is SF-295 CNS. To be noted: 10 µM unless noted.
Test [16] deals with SF-539 CNS. To be noted: 10 µM unless noted.
The test system of test [17] is UACC-257 melanoma. To be noted: 10 µM unless noted.
Test [18] concerns M14 melanoma. To be noted: 10 µM unless noted.
In test [19] the test system is NCI-H522 lung. To be noted: 10 µM.
The subject of test [20] is NCI-H460 lung. To be noted: 10 µM unless noted.

For `CCN(CCO)CCNc1ccc(C)c2sc3cc(OC)ccc3c(=O)c12`, the growth was 79.6% in [1]; 73.5% in test [2]; 76.1% in test [3]; 62% in test [4]; 55.8% in test [5]; 59.4% in test [6]. In addition, the growth in test [7] is 66.6%; in test [8], 48.9%; in test [9], 72.2%; in [10], 20.1%; in [11], 103%; in test [12] it was 64.2%. The growth in test [13] was 71.4%; in test [14] it was 70.1%; in [15], 73.7%; in test [16], 77.2%; in [17] it was 103%; in [18] it was 79.3%.
Take `CCCCCCCCCCCCCCCCC(=O)O.CCCCCCCCCCCCCCCCCC(=O)O.CCCCCCCCCCCCCCCCCC(=O)O.CCCCCCCCCCCCCCCCCC(=O)O.CCCCCCCCCCCCCCCCCC(=O)O.CO[CH-]OC12COC1CC(O)C1(C)C(O)C(OC(C)O)C3=C(C)C(OC(=O)C(O)C([NH-])c4ccccc4)CC(O)(C(OC(=O)c4ccccc4)C21)C3(C)C.[Cu+].[Zn].[Zn].[Zn].[Zn].[Zn]` (stereo not given): the growth was 43.6% in test [1]; 73.2% in test [2]; 28.6% in [3]; 56.4% in [4]; 41.5% in test [5]; 16.4% in test [19]. In addition, the growth in [6] is 27.8%; in test [7] it was 41.7%; in test [8], 14.7%; in test [10], 8.31% (active); in test [11], 69.5%; in [12], 13.8%. For the same molecule, the growth in test [13] is 24.3%; in test [14], 47.6%; in test [15] it was 16.5%; in [17] it was 80.6%; in test [18] it was 35.5%.
As for `O=C1c2cc([N+](=O)[O-])ccc2-c2cc(Cl)c(NC(=O)C(F)(F)F)cc21`, the growth in test [1] is 95.3%; in test [2] it was 101%; in [3], 103%; in test [4] it was 106%; in test [5], 99.4%; in test [19] it was 113%. The growth in test [6] is 108%; in [7] it was 108%; in test [8], 95.9%; in test [9], 112%; in test [10], 88.6%; in test [12] it was 109%. For the same molecule, the growth is 87.5% in test [13]; 107% in test [14]; 111% in [15]; 95.4% in test [16]; 128% in [17]; 110% in test [18].
Consider `O=C(Nc1cccc(Cn2c(=O)[nH]c3ccc(Oc4ncccn4)cc3c2=O)c1)c1cc(Cl)cc(Cl)c1`, for which the growth is 74.1% in test [1]; 44.2% in test [2]; 57.7% in [3]; 71.6% in test [4]; 44.1% in test [5]; 49.3% in [19]. Moreover, the growth in test [6] is 56%; in test [7], 72.6%; in test [9], 68%; in test [10] it was 4.32% (active); in [11], 30.5%; in test [12] it was 39.3%. For the same molecule, the growth was 31.9% in test [13]; 69.1% in test [14]; 64.6% in test [15]; 11.8% in test [16]; 68.4% in test [17]; 73% in test [18].
For `CC(=O)N(N=O)c1ccc([N+](=O)[O-])cc1Cl`, the growth in [1] was 34%; in test [2], 68.3%; in test [3], 74.3%; in [4] it was 97%; in test [5], 31.6%; in test [6] it was 61.7%. In addition, the growth in [7] is 74.1%; in [8], 97.6%; in [9] it was 82.2%; in [10], 49.5%; in [11], 58.9%; in test [12] it was 58.9%. Further, the growth was 83.9% in test [13]; 78.5% in [14]; 66.9% in [15]; 72.7% in test [16]; 45.4% in [17]; 64.6% in test [18].
For `CCCCCCN(CCCCCC)CCC(=O)Nc1ccc(S(=O)(=O)c2ccc(NC(=O)CCN(CCCCCC)CCCCCC)cc2)cc1`, the growth in [1] is 84.3%; in test [2], 78.6%; in test [3], 75.3%; in test [4] it was 76.8%; in [5], 69.4%; in test [6], 94.1%. Besides, the growth in test [7] is 90.5%; in [8], 74.1%; in [9], 95.4%; in [10], 7.37% (active); in test [11], 96%; in test [12], 61%. Also, the growth in test [13] is 83.3%; in test [14], 80.1%; in [15], 100%; in test [16], 94.7%; in [17] it was 99.8%; in test [18], 88.9%.
With `CC(C)(C)OC(=O)N1C/C(=C\c2ccccc2)C(=O)/C(=C/c2ccccc2)C1`, the growth in [1] was 103%; in [2], 81.6%; in test [3], 92.6%; in [4] it was 96.4%; in [5], 69.4%; in [19], 72%. In addition, the growth in [6] is 92.7%; in test [7] it was 81.6%; in test [9] it was 112%; in test [10] it was 74.8%; in [11], 113%; in test [12], 79.9%. Further, the growth in test [13] is 102%; in test [14], 81.4%; in test [15], 99.5%; in test [16], 104%; in [17] it was 91.4%; in [18], 98.3%.
Regarding `COc1cc2c(/C=C3\C(=O)Nc4ccc(Br)cc43)c(Cl)n(C)c2cc1C`, the growth in test [1] is 20.6%; in [2], 45.1%; in test [3], 17.2%; in [20], 8.86% (active); in test [5], -4.95% (active); in test [19] it was -3.92% (active). Besides, the growth was 24% in test [6]; -17.3% (active) in test [7]; 6.03% (active) in [8]; 17.5% in test [9]; 6.73% (active) in [10]; 21.9% in [11]. The growth was 7.42% (active) in [12]; -23.9% (active) in [13]; 29.6% in test [14]; 9.82% (active) in test [15]; 7.51% (active) in [16]; 28.8% in test [17].
For `Cc1ccc(NCc2cn(-c3ccc(C(=O)O)cc3)nc2-c2ccc(C(=O)O)cc2)cc1`, the growth in test [1] was 92.2%; in test [2], 107%; in [3] it was 99.7%; in test [4], 100%; in test [5] it was 107%; in test [6], 94.9%. Moreover, the growth in [7] is 103%; in test [9] it was 100%; in test [10], 102%; in test [11], 93.1%; in [12], 108%; in [13], 121%. The growth in [14] was 92.8%; in test [15] it was 103%; in test [16], 101%; in test [17] it was 97.6%; in test [18], 99.3%.
